# The whole screen tested about 39,000 compounds, of which about 3,300 (8.5%) were called active. For the sample, actives were picked, then their nearest neighbours and some compounds at random.
# Test system: HepG2
# Test: cytotoxicity call (relative viability < 0.9)
# Settings: 10 µM
row,Compound,cytotoxicity call
1,C[C@H](CO)N1C[C@H](C)[C@@H](CN(C)S(=O)(=O)c2cccs2)OCCCC[C@H](C)Oc2ccc(NC(=O)Cc3ccccc3)cc2C1=O,inactive
2,CC(=O)n1cc([C@@H]2C=C(C(=O)N3CCN(C)CC3)O[C@H](OCc3ccc(CO)cc3)C2)c2ccccc21,inactive
3,Cc1ccc(S(=O)(=O)N(C)C[C@H]2OCCCC[C@@H](C)Oc3ccc(NC(=O)Nc4c(C)noc4C)cc3C(=O)N([C@H](C)CO)C[C@H]2C)cc1,inactive
4,COc1ccc(NC(=O)Nc2ccc3c(c2)[C@@H]2C[C@H](CC(=O)N4CCN(C)CC4)O[C@@H](CO)[C@@H]2O3)cc1,inactive
5,COc1c2occc2cc2ccc(=O)oc12,active
6,COC(=O)c1sccc1NC(=O)Cn1cnc2c1c(=O)n(C)c(=O)n2C,inactive
7,C[C@H]1CN([C@@H](C)CO)C(=O)c2cc(NC(=O)Nc3cccc4ccccc34)ccc2O[C@H]1CN(C)S(=O)(=O)c1cccs1,inactive
8,C[C@@H]1CCCCO[C@H](CN(C)Cc2ccc(Cl)c(Cl)c2)[C@@H](C)CN([C@@H](C)CO)C(=O)c2cc(NC(=O)Cc3ccccc3)ccc2O1,inactive
9,COc1ccc(S(=O)(=O)N(C)C[C@@H]2Oc3c(NC(=O)Nc4cccc5ccccc45)cccc3C(=O)N(C(C)C)C[C@H]2C)cc1,inactive
10,CC(=O)OCC1=C(C(=O)O)N2C(=O)[C@@H](NC(=O)CSc3ccncc3)[C@H]2SC1,inactive
11,Nc1ncn([C@H]2C[C@H](O)[C@@H](CO)O2)c(=O)n1,inactive
12,C[C@H]1CN([C@@H](C)CO)C(=O)c2cccc(NC(=O)Nc3ccc(C(F)(F)F)cc3)c2O[C@H]1CN(C)C(=O)Nc1cccc2ccccc12,inactive
13,COc1ccc(S(=O)(=O)N2C[C@@H](O)COC[C@H]3O[C@H](CC(=O)NCCN4CCCCC4)CC[C@@H]32)cc1,inactive
14,NCc1c(Cl)cccc1Cl,inactive
15,COc1ccc(NC(=O)Nc2ccc3c(c2)C(=O)N([C@@H](C)CO)C[C@@H](C)[C@@H](CN(C)Cc2ccc(C(F)(F)F)cc2)OCCCC[C@H](C)O3)cc1,active
16,c1ccc(Oc2ccccc2)cc1,inactive
17,Cc1noc(C)c1NC(=O)Nc1ccc2c(c1)C(=O)N([C@@H](C)CO)C[C@@H](C)[C@@H](CN(C)Cc1ccc3c(c1)OCO3)OCCCC[C@@H](C)O2,inactive
18,C[C@@H]1CN([C@H](C)CO)C(=O)c2cc(C#CC3CCCC3)cnc2O[C@H]1CN(C)S(=O)(=O)c1cccc(F)c1,inactive
19,Nc1ncnc2c1ncn2[C@@H]1C=C[C@H](CO)O1,inactive
20,C[C@H](CO)N1C[C@H](C)[C@H](CN(C)CC2CCCCC2)Oc2ccc(NC(=O)Nc3ccc(F)cc3)cc2C1=O,inactive

row,Compound,cytotoxicity call
1,O=C(C[C@@H]1CC=CCC[C@@H](Cc2ccc(F)cc2)C(=O)OC[C@@H](Cc2c[nH]c3ccccc23)NC1=O)N[C@@H](CO)Cc1ccccc1,inactive
2,C[C@@H]1CN([C@H](C)CO)C(=O)Cc2cc(NC(=O)Nc3cccc4ccccc34)ccc2O[C@@H]1CN(C)C(=O)NC1CCCCC1,inactive
3,Cc1cc([N+](=O)[O-])nn1CC(=O)NC(C)C,inactive
4,C[C@@H]1CN([C@H](C)CO)C(=O)Cc2cc(NS(C)(=O)=O)ccc2O[C@@H]1CN(C)Cc1ccc(C(F)(F)F)cc1,inactive
5,C[C@@H]1CCCCO[C@@H](CN(C)C)[C@H](C)CN([C@@H](C)CO)C(=O)c2cc(NC(=O)Nc3cccc4ccccc34)ccc2O1,inactive
6,CC(C)NC(=O)N(C)C[C@@H]1OCc2cn(nn2)CCCC(=O)N([C@@H](C)CO)C[C@H]1C,inactive
7,Cc1noc(C)c1NC(=O)Nc1cccc2c1O[C@H](CN(C)C(=O)Nc1ccc(C(F)(F)F)cc1)[C@@H](C)CN([C@@H](C)CO)C2=O,inactive
8,C[C@@H]1CCCCO[C@H](CN(C)Cc2ccc(Cl)c(Cl)c2)[C@@H](C)CN([C@@H](C)CO)C(=O)c2cc(NC(=O)Nc3ccc(C(F)(F)F)cc3)ccc2O1,active
9,C[C@H](CO)N1C[C@H](C)[C@H](CN(C)C(=O)c2ccccn2)Oc2cc(C#Cc3ccccc3)ccc2S1(=O)=O,inactive
10,COc1ccc(S(=O)(=O)Nc2cccc3c2O[C@H](CN(C)C(=O)Nc2c(C)noc2C)[C@@H](C)CN([C@@H](C)CO)C3=O)cc1,inactive
11,COc1ccccc1C(=O)Nc1ccc2c(c1)C(=O)N(C)[C@@H]1CC[C@H](CC(=O)NCCc3ccncc3)O[C@@H]1CO2,inactive
12,C[C@H](CO)N1C[C@H](C)[C@@H](CN(C)C(=O)NC2CCCCC2)Oc2c(NC(=O)c3cnccn3)cccc2C1=O,inactive
13,C[C@@H]1CCCCO[C@@H](CN(C)Cc2ccc(Cl)c(Cl)c2)[C@H](C)CN([C@@H](C)CO)C(=O)c2cc(NS(C)(=O)=O)ccc2O1,inactive
14,NS(=O)(=O)c1ccc(NC(=O)C2CC2)cc1,active
15,Cc1ccc(S(=O)(=O)N(C)C[C@@H]2Oc3cc(C#Cc4ccncc4)ccc3S(=O)(=O)N([C@@H](C)CO)C[C@@H]2C)cc1,active
16,C[C@@H]1CN([C@@H](C)CO)S(=O)(=O)c2ccc(C#Cc3ccccc3)cc2O[C@@H]1CN(C)C(=O)c1ccccn1,inactive
17,C[C@H]1CN([C@@H](C)CO)C(=O)Cc2cc(NC(=O)CCCCCC(=O)Nc3ccccc3N)ccc2O[C@H]1CN(C)Cc1ccc(-c2ccccc2)cc1,active
18,CNC(=O)C[C@@H]1CC[C@@H]2[C@H](COC[C@@H](O)CN2C(=O)c2ccccn2)O1,inactive
19,Cc1noc(C)c1S(=O)(=O)Nc1ccc2c(c1)C(=O)N([C@H](C)CO)C[C@@H](C)[C@@H](CN(C)Cc1ccc(-c3ccccc3)cc1)O2,inactive
20,COc1ccc(COC[C@]23N=C4SCCCN4[C@H](c4ccccc4O2)[C@H]3COC(=O)c2ccccc2)cc1,inactive

# Reference: the antibiotic and cytotoxicity screens of Wong et al. (2023)
